We go through 68 molecules from PubChem BioAssay AID778 (Sanford-Burnham Center for Chemical Genomics, 2007).

In all, about 96,000 compounds went through this assay and about 20,000 (21%) were called active.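 The calls were made as follows: active = CYP2C19 inhibition above a set limit at 5 µM in the primary screen (cut at about 50% in these data); inactive = the rest.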 A selection follows.

In the assay the target is Cytochrome P450 2C19 (Homo sapiens) (UniProt P33261). The assay is described as follows: blockers of cytochrome P450 2C19 activity – biochemical, luminescence, ADME assay, primary screen (AID 778).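 Also: plate controls were negative control wells for no effect and 2.5 mM tranylcypromine positive control for full effect.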 The settings on record: CYP2C19 Supersomes, luciferin-H EGE luminescence, 30 min; at 5 µM; hits give high values.
Sequence of Cytochrome P450 2C19 (Homo sapiens) (P33261 whole entry, looked up): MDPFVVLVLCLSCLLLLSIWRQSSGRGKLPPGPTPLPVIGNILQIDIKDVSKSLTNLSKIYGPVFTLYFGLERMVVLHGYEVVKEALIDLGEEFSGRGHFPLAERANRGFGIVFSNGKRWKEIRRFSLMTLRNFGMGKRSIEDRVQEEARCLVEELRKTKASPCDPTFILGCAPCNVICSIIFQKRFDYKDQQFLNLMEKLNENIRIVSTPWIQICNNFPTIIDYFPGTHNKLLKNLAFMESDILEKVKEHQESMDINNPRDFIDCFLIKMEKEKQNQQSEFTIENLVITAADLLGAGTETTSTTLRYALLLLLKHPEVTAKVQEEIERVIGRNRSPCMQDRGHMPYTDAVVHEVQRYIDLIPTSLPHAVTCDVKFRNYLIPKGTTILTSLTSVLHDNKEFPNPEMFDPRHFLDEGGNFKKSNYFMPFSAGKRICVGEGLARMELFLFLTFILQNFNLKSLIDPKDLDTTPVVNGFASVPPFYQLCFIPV
As to `CC(C)CCOc1ccc(C(=O)C[N+]2(C)CCOCC2)cc1`, the inhibition (commonly the drop in the measured response relative to a control, in per cent) was 12% (inactive).
With `CCOC(=O)c1ccc(NC(=O)CSc2ncccn2)cc1` the figure was 26.9% (inactive); with `CCCCCCC(=O)N(O)C1CC(=O)N(c2ccccc2)C1=O` (stereo not drawn), 27.1% (inactive); with `CCCCOCCCNC(=O)c1ccccc1OCC`, 48.3% (inactive).
With `Cc1cc(C)cc(OCc2nnc(SCC(=O)Nc3ccccc3)o2)c1` the figure was 2.4% (inactive); with `O=C(CSc1ncccn1)NCCc1ccccc1`, 80.6% (active).
With `O=C(CSc1ncccn1)NC(=O)NCc1ccccc1` the figure was 13.9% (inactive); with `CCOCCCNC(=O)C(NC(=O)c1ccc(=O)[nH]c1)c1ccc(C)cc1` (stereo not drawn), 5.2% (inactive).
With `COc1ccc(Cl)cc1NC(=O)CN(C)C(=O)CNC(=O)C12CC3CC(CC(C3)C1)C2`, the inhibition is 67.9% (active).
For the molecule `O=C1C2C3C=CC(C4CC34)C2C(=O)N1/N=C/c1ccc(-c2ccccc2[N+](=O)[O-])o1` (stereo not drawn), the inhibition is 72.2% (active).
Consider `Cn1c(=O)n(C)c2cc(S(=O)(=O)N3CCCc4ccccc43)ccc21`, for which the inhibition was 98.7% (active).
With `COc1ccc(NC(=O)C2CCCN(S(=O)(=O)c3cccc4cccnc34)C2)cc1` (stereo not drawn) the figure was 17.5% (inactive); with `CCOC(=O)c1ccc(N2C(=O)CC(N(C)Cc3ccccc3)C2=O)cc1` (stereo not drawn), -4% (inactive); with `CC(=O)Nc1ccn(Cc2c(F)cccc2Cl)n1`, 48.9% (inactive).
With `CCOc1cc(C)c(Cl)cc1S(=O)(=O)n1nnc2ccccc21` the figure was 66.1% (active).
The same measure for `COc1ccc(CN2CCCCC2C)cc1OC` (stereo not drawn): 3% (inactive); for `Cc1cc(OC(=O)c2ccc(Cl)cc2)cc(=O)n1C`: -5.3% (inactive); for `CSc1nc(-c2ccco2)nn1C(=O)CCc1ccccc1`: -16.6% (inactive).
`CCn1c(SCCC(C)C)nnc1-c1c[nH]c2ccccc12`: the inhibition is 88.7% (active).
With `Cc1ccc(-n2ncc3c(=O)n(-c4ccc(C)c(C)c4)c(-c4ccco4)nc32)cc1`, the inhibition was 30.9% (inactive).
The same measure for `N#Cc1ccsc1NC(=O)CN1CCCCC1`: -6.2% (inactive); for `CC(=O)NC1=NC(=O)CS1`: 6% (inactive); for `CCn1c(=O)c(=O)n(CC)c2cc(S(=O)(=O)N3CCc4ccccc43)ccc21`: 91.3% (active).
The same measure for `C=CCNc1nc(N)c(C(=C(C#N)C#N)c2ccccc2)s1`: 21.5% (inactive); for `CCOC(=O)c1sc(C)c2c1NC(C)(c1cccc3ccccc13)NC2=O` (stereo not drawn): 82% (active).
The same measure for `Cc1ccc(S(=O)(=O)c2ccc(Oc3ccccc3)cc2)cc1`: -11.2% (inactive).
In the case of `CS(=O)(=O)N(CC(=O)NCc1ccco1)c1ccc2c(c1)OCO2`, the inhibition is 59.5% (active).
The same measure for `CCOc1ccccc1Nc1nnc(SCC(=O)Nc2cc(C)on2)s1`: 9.6% (inactive); for `Cc1ccc(C2NC(=S)NC3=C2N2CCC3CC2)cc1` (stereo not drawn): -8.9% (inactive); for `CCN1CCN(c2ccc([N+](=O)[O-])cc2C(=O)c2ccc(Cl)cc2)CC1`: 5.8% (inactive).
The same measure for `CC(C)CNS(=O)(=O)c1ccc(OCC(=O)Nc2ccc3c(c2)OCO3)c(Cl)c1`: -1% (inactive).
With `O=C(Nc1nnc(CCc2ccccc2)s1)C1CCCO1` (stereo not drawn) the figure was 15.6% (inactive).
As for `COc1ccc(C(=O)CSc2nccc(=O)[nH]2)cc1`, the inhibition was -4% (inactive).
The same measure for `COC(=O)C1CCN(CC(N)=O)CC1`: -8.8% (inactive); for `O=C(NC(C(=O)NCCN1CCOCC1)C12CC3CC(CC(C3)C1)C2)C1CCCCC1` (stereo not drawn): -0.8% (inactive); for `c1ccc(-n2nnnc2N2CCOCC2)cc1`: 33.5% (inactive).
With `CCn1c(-c2ccoc2C)n[nH]c1=S` the figure was 1.3% (inactive).
The same measure for `COc1cc(=O)[nH]c(=O)n1C(=O)Cc1ccccc1`: 5.6% (inactive); for `Cc1ccc(NC(=O)N2CCC(c3nc4c(nnn4Cc4c(F)cccc4Cl)c(=O)[nH]3)CC2)cc1`: 95.1% (active).
For `CCN(CC)S(=O)(=O)c1ccc2[nH]cc(C(=O)NCCc3ccccc3)c(=O)c2c1`, the inhibition is 4.6% (inactive).
With `CN(C)Cc1c(C#N)c2ccccc2n1C`, the inhibition was -0.3% (inactive).
The same measure for `COc1ccccc1NC1=NC2(CCCC2)N=C(N)N1`: -6% (inactive); for `Cc1c(C(=O)NCc2ccccc2)cnn1-c1ccccc1`: 11.5% (inactive); for `CCS(=O)(=O)N1CCCC(C(=O)NCCCN(C)Cc2ccccc2)C1` (stereo not drawn): -3% (inactive).
Regarding `Cc1cc(=O)n2nc(N3CCCC3C(=O)NCCCN3CC(C)CC(C)C3)sc2n1` (stereo not drawn), the inhibition is 2.4% (inactive).
With `COc1cccc2c1OCC(C(=O)NCc1ccc(Cl)cc1Cl)=C2` the figure was 28.2% (inactive); with `COC(=O)c1ccc(CSc2nc3ccccc3c(=O)n2-c2cccc(OC)c2)o1`, 98.4% (active); with `COc1cccc(OC)c1C(=O)Nc1nnc(C(C)C)s1`, -6.4% (inactive).
On to `O=C(CSc1nnc(-c2ccoc2)o1)N1CCOCC1`, for which the inhibition is -14.6% (inactive).
For the molecule `CN(C)CCNC(=O)C(C(=O)c1ccccc1)n1ccccc1=O` (stereo not drawn), the inhibition was -10.3% (inactive).
The same measure for `Cc1ccc(S(=O)(=O)N/N=C\c2cc3c(cc2[N+](=O)[O-])OCO3)cc1`: -11% (inactive); for `O=C(Nc1ccccc1Cl)N1CCN(c2ccc3nncn3n2)CC1`: 24.1% (inactive).
With `O=C(Oc1ccc(-c2nc(-c3ccccn3)no2)cc1)c1ccccc1` the figure was 99.5% (active); with `COc1cc(/C=C2\SC(=S)N(Nc3ncc(C(F)(F)F)cc3Cl)C2=O)cc(OC)c1OC`, 31.7% (inactive).
The same measure for `COC(=O)c1ccccc1NC(=O)C1CCN(S(=O)(=O)c2cc(OC)ccc2OC)CC1`: 93.5% (active).
Consider `CCC(=O)Nc1cccc(NC(=O)CSc2nnc(-c3ccc(NS(C)(=O)=O)cc3)n2C)c1`, for which the inhibition is 23.6% (inactive).
With `COC(=O)Cc1csc(Nc2c(C)n(C)n(-c3ccccc3)c2=O)n1` the figure was -4.9% (inactive); with `O=C(CSc1ccccc1)Nc1ccc(NC(=O)c2ccco2)cc1`, 22% (inactive).
The same measure for `Cc1ccc(C(c2nnnn2C(C)(C)C)N2CCc3ccccc3C2)cc1` (stereo not drawn): 14.4% (inactive); for `O=c1ccn(Cc2ccccc2Cl)cc1`: -3% (inactive); for `CN(C(=O)CSc1nnc(N)s1)c1c(N)n(Cc2ccccc2)c(=O)[nH]c1=O`: -3.1% (inactive).
The same measure for `O=c1c2ccccc2oc2nc(C3CCCCC3)n(Cc3ccco3)c(=O)c12`: 50.7% (active); for `Cc1ccc(C(=O)NCC(=O)O)cc1S(=O)(=O)N1CCCCC1`: -12.8% (inactive); for `Cn1c(=NC(=O)CSCC(=O)N2CCOCC2)sc2ccccc21`: 46.6% (inactive).
Take `O=S1(=O)CCN2C(=N1)SC1=C2CCN(Cc2ccccc2)C1`: the inhibition was 48.1% (inactive).
The same measure for `c1ccc2c(CNn3cnnc3)cccc2c1`: 26.1% (inactive); for `O=C(CN1CCN(S(=O)(=O)c2ccc3ccccc3c2)CC1)NC(=O)NC1CCCCC1`: 73.3% (active).
`COc1ccccc1C(=O)N1CCN=C1SCc1cccnc1`: the inhibition was 88.2% (active).
